We go through 8 compounds from PubChem BioAssay (NCATS).

Inconclusive results are not listed. Active and inactive are the calls of the source. Calls come from the whole dose curve; as a rule, active = well fitted curve in the direction sought with a large enough effect; inconclusive = small, poorly fitted or top-dose-only effect, or another doubt; inactive = no such curve, though single readings can be large; an effect the other way counts as inactive or inconclusive.

The nature of test [1]: Quantitative High-Throughput drug screen in 47 multiple myeloma cell lines against the NCATS MIPE library collection: ARD_JJKsccE7 cell viability assay (AID 1918929). The procedure, abridged: (§1)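 qHTS of the MIPE 4.0 collection: 500 myeloma cells/well, 48 h drug exposure at 37C in 5% CO2, then CellTiter-Glo for 5 min at room temperature before luminescence reading.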
Test [2] can be described thus: Quantitative High-Throughput drug screen in 47 multiple myeloma cell lines against the NCATS MIPE library collection: Karpas620_DSMZ cell viability assay (AID 1918959). Note: nearly all actives have a fitted effect of over 30% in size. In outline:
(§2)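 Myeloma cells (500 per well) were exposed to MIPE 4.0 compounds by pin transfer and incubated 48 hours at 37C, 5% CO2. Viability was read as ATP by CellTiter-Glo luminescence, normalised to DMSO (100%) and media-only (0%) wells.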

Test [3] can be described thus: Quantitative High-Throughput drug screen in 47 multiple myeloma cell lines against the NCATS MIPE library collection: KMM1_JCRB cell viability assay (AID 1918960). Note: nearly all actives have a fitted effect of over 30% in size. In outline:
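Cell viability inhibition in this qHTS is measured via ATP content (CellTiter-Glo) after 48 h drug exposure at 37 °C. Wells hold 500 cells; DMSO-treated wells define 100% and medium-only wells 0%.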

The nature of test [4]: Quantitative High-Throughput drug screen in 47 multiple myeloma cell lines against the NCATS MIPE library collection: JIM1_ECACC cell viability assay (AID 1918964). The procedure, abridged: as §1
A short description of test [5]: Quantitative High-Throughput drug screen in 47 multiple myeloma cell lines against the NCATS MIPE library collection: Karpas25_ECACC cell viability assay (AID 1918968; note: nearly all actives have a fitted effect of over 35% in size). In outline: as §1
Test [6] is described as follows: Quantitative High-Throughput drug screen in 47 multiple myeloma cell lines against the NCATS MIPE library collection: KMS27_JCRB cell viability assay (AID 1918970). Note: nearly all actives have a fitted effect of over 30% in size. The procedure, abridged: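 KMS27_JCRB myeloma cells, 500 per well, exposed 48 h at 37 C, 5% CO2 to MIPE 4.0 compounds. Viability from ATP by CellTiter-Glo luminescence, normalized to DMSO (100%) and medium-only (0%) wells.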

The nature of test [7]: Quantitative High-Throughput drug screen in 47 multiple myeloma cell lines against the NCATS MIPE library collection: KMS12PE_JCRB cell viability assay (AID 1918972). Note: nearly all actives have a fitted effect of over 30% in size. In outline: (§3)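 CellTiter-Glo ATP luminescence gave viability after 48 h compound treatment at 37C of 500 multiple myeloma cells per well. Normalisation used DMSO-only wells as 100% and media-only wells as 0% viability; primary qHTS of approved and investigational drugs.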

Test [8] can be described thus: Quantitative High-Throughput drug screen in 47 multiple myeloma cell lines against the NCATS MIPE library collection: KMS20_JCRB cell viability assay (AID 1918973). Note: nearly all actives have a fitted effect of over 45% in size. In outline:
as §1

A short description of test [9]: Quantitative High-Throughput drug screen in 47 multiple myeloma cell lines against the NCATS MIPE library collection: NCIH929_DSMZ cell viability assay (AID 1918978). Note: nearly all actives have a fitted effect of over 35% in size. In outline:
(§4)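 ATP-based CellTiter-Glo luminescence after 48 h drug exposure (37 °C, 5% CO2) of 500 myeloma cells per well. DMSO-only wells set 100% viability, media-only wells 0%; MIPE 4.0 library added by pin tool.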

Test [10] in a line: Quantitative High-Throughput drug screen in 47 multiple myeloma cell lines against the NCATS MIPE library collection: JIM3_ECACC cell viability assay (AID 1918963; note: nearly all actives have a fitted effect of over 35% in size). The procedure, abridged:
as §2

The nature of test [11]: Quantitative High-Throughput drug screen in 47 multiple myeloma cell lines against the NCATS MIPE library collection: H1112_PLB cell viability assay (AID 1918967; note: nearly all actives have a fitted effect of over 30% in size). The procedure, abridged:
as §1

Test [12] is described as follows: Quantitative High-Throughput drug screen in 47 multiple myeloma cell lines against the NCATS MIPE library collection: KMS12BM_JCRB cell viability assay (AID 1918971). Note: nearly all actives have a fitted effect of over 35% in size. In outline:
(§5)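 Luminescent ATP measurement with CellTiter-Glo gives viability, scaled between DMSO-only wells (100%) and media-only wells (0%). Cells, 500 per well, faced library compounds for 48 hours at 37C.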

Test [13] can be described thus: Quantitative High-Throughput drug screen in 47 multiple myeloma cell lines against the NCATS MIPE library collection: KMS26_JCRB cell viability assay (AID 1918975). Note: nearly all actives have a fitted effect of over 45% in size. In outline: as §5
Test [14] is described as follows: Quantitative High-Throughput drug screen in 47 multiple myeloma cell lines against the NCATS MIPE library collection: MOLP8_DSMZ cell viability assay (AID 1918977). Note: nearly all actives have a fitted effect of over 45% in size. In outline:
as §4

Test [15] in a line: Quantitative High-Throughput drug screen in 47 multiple myeloma cell lines against the NCATS MIPE library collection: KMS21BM_JCRB cell viability assay (AID 1918974). Particulars: ATP luminescence, 48 h; viability: at 45.8 µM (top of the series) unless noted. The procedure, abridged:
as §1

Test [16] in a line: Quantitative High-Throughput drug screen in 47 multiple myeloma cell lines against the NCATS MIPE library collection: Karpas417_ECACC cell viability assay (AID 1918961). Particulars: Karpas417 myeloma viability, CellTiter-Glo ATP luminescence, 48 h; viability (% of DMSO): at 45.8 µM (top of the series). The procedure, abridged: as §3
In general terms: ATP-based viability assays read luminescence as a measure of living cells.

Test [17] is described as follows: Quantitative High-Throughput drug screen in 47 multiple myeloma cell lines against the NCATS MIPE library collection: KHM11_PLB cell viability assay (AID 1918962). Note: nearly all actives have a fitted effect of over 35% in size. In outline:
as §2

Test [18] is described as follows: Quantitative High-Throughput drug screen in 47 multiple myeloma cell lines against the NCATS MIPE library collection: INA6_PLB cell viability assay (AID 1918965; note: nearly all actives have a fitted effect of over 55% in size). In outline:
as §3

Test [19] can be described thus: Quantitative High-Throughput drug screen in 47 multiple myeloma cell lines against the NCATS MIPE library collection: MMM1_PLB cell viability assay (AID 1918976). Note: nearly all actives have a fitted effect of over 35% in size. In outline:
as §4

The term viability denotes a read-out of living cells in per cent, often relative to untreated cells.
Potency is the fitted concentration of half-maximal effect.

As for `N#Cc1ccc(NC(=O)Nc2ccccc2Br)c2n[nH]nc12`, the Potency was 10.5 µM (active) in [1]; 13.2 µM (active) in test [2]; 20.9 µM (active) in test [3]; 8.33 µM (active) in test [4]; 16.6 µM (active) in [5]; 13.2 µM (active) in [6]. Further, the Potency in test [7] was 9.35 µM (active); in test [9] it was 18.7 µM (active). The Potency entry in test [8] was “inactive”.

Consider `CCC(=O)NC[C@H](Cc1ccc(OCCc2nc(-c3ccccc3)oc2C)cc1)NC(C)=CC(=O)c1ccc(C(F)(F)F)cc1`, for which the Potency in [1] is 1.48 µM (active); in test [12], 26.4 µM (active); in [7], 7.43 µM (active); in test [13], 20.9 µM (active); in test [14] it was 23.5 µM (active). In addition, the Potency result in test [2], in [10], in test [11], in [5] and in test [8] was “inactive” throughout.

On to `O=C(O)c1ccc(-c2c[nH]c3ncc(-c4ccccc4)cc23)cc1C1CCCC1`, for which the Potency in [1] is 0.935 µM (active). The Potency result in test [2], in [3], in test [7], in test [13] and in test [14] was “inactive” in each case. The viability in test [15] was 272% (active).

As to `Oc1ccc(C2=Cc3ccc(O)cc3OC2)cc1`, the Potency in test [1] is 1.66 µM (active); in test [3] it was 2.64 µM (active); in test [16], 2.64 µM (active); in test [17] it was 5.26 µM (active); in test [4], 3.32 µM (active); in [18], 0.662 µM (active). For the same compound, the Potency in test [5] was 1.48 µM (active); in test [6], 2.09 µM (active); in [12], 2.96 µM (active); in test [8], 3.32 µM (active); in test [15] it was 2.35 µM (active); in test [13] it was 8.33 µM (active). Further, in test [14], the Potency is 2.35 µM (active).

For `CN(C)CCC=C1c2ccccc2COc2ccc(CC(=O)O)cc21`, the Potency result in test [1], in [2], in test [10], in test [4], in test [6] and in [12] was “inactive” in each case. Also, the Potency entry in test [7] and in test [8] was “inactive” throughout.

For `CCCCCCCCCCCC1=C(O)C(=O)C=C(O)C1=O`, the Potency is 1.66 µM (active) in [1]; 0.264 µM (active) in test [2]; 2.96 µM (active) in [3]; 0.59 µM (active) in [4]; 2.64 µM (active) in test [18]; 0.187 µM (active) in test [6]. For the same compound, in test [7], the Potency is 1.18 µM (active).

On to `c1ccc2c(Cc3c[nH]c4ccccc34)c[nH]c2c1`, for which the Potency entry in [1] is “inactive”. Moreover, the Potency in [2] is 9.35 µM (active); in test [17], 4.18 µM (active); in test [18], 3.32 µM (active); in test [11], 1.05 µM (active); in test [5], 1.05 µM (active); in test [6] it was 7.43 µM (active). For the same compound, the Potency is 20.9 µM (active) in [12]; 5.9 µM (active) in test [7]; 2.96 µM (active) in test [8]; 4.69 µM (active) in test [13]; 16.6 µM (active) in [19]; 18.7 µM (active) in test [14].

For `NS(=O)(=O)c1ccc(NC2=CC(=O)c3ccccc3C2=O)cc1`, the Potency in test [1] is 2.64 µM (active); in [2] it was 1.66 µM (active); in test [10] it was 18.7 µM (active); in [18], 11.8 µM (active); in [5], 0.833 µM (active); in test [6], 1.32 µM (active). Also, the Potency was 0.526 µM (active) in test [7], 3.72 µM (active) in test [13] and 26.4 µM (active) in test [9]. Further, the Potency result in test [12] and in test [14] was “inactive” in each case.
